Bioassay records from PubChem BioAssay.
hcDAF12 agonist – activates DAF-12 receptor from parasite H. contortus. HEK293 hcDAF-12 lit1-tk-luc reporter, luminescence; 0% DMSO, 100% Δ7-dafachronic acid. AID 652067. activation, % at 6.8 µM. 1.4% of 370,000 active;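 active = activation above the mean of all tested compounds plus 3 SD, cut at about 5.5% in these data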
hgDAF-12 ag – hgDAF-12 agonism, primary luciferase screen | HEK293 GAL4-hgDAF12 UAS-luciferase reporter, agonist luminescence; normalized to butyrate control | activation, % at 6.8 µM | 1.8% of 370,000 active;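 active = activation above a cutoff set at the mean of all screened compounds plus 3 SD, cut at about 10% in these data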
ssDAF12 agonist – activates DAF-12 receptor from parasite S. stercoralis | HEK293 ssDAF-12/GRIP1 lit1-tk-luc reporter, luminescence; % of 3 µM dafachronic acid response | activation, % at 6.8 µM | 1% of 370,000 active;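 active = activation above the mean over all tested compounds plus 3 SD, cut at about 0.9% in these data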
DAX1 inh-1 – inhibitors of human orphan nuclear receptor DAX1 (NR0B1); P51843; HEK293 Gal4-DAX1 luciferase reporter, luminescence; inhibition, % at 6.75 µM; 0.99% of 340,000 active;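 active = inhibition above the mean over all tested compounds plus 3 SD, cut at about 4.2% in these data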;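 note: inhibition shows as a rise in luminescence from relieved DAX1 repression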
Target sequence (P51843 207-470 limits assumed): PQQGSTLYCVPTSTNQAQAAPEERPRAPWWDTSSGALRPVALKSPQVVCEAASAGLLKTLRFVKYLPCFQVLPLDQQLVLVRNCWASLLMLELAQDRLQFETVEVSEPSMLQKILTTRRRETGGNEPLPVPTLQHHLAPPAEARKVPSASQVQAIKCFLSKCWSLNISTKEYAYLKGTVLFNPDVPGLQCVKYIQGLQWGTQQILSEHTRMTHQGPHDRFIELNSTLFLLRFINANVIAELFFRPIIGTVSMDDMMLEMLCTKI
DAX1 inh-2 – DAX1 (NR0B1) inhibition, primary screen | HEK293T StAR-luciferase reporter, SF-1/DAX-1 repression relief | inhibition, % at 6.8 µM | 1.1% of 370,000 active;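 active = inhibition above the mean over all tested compounds plus 3 SD, cut at about 3.6% in these data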;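 note: higher inhibition means more luminescence from relief of DAX-1 repression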
Numbers stand for hits; . = inactive; / = not tested or not shown. Only some compounds are listed: those with a hit (about 4.1% of all), similar ones and a draw of the others.

SMILES	hcDAF12 agonist	hgDAF-12 ag	ssDAF12 agonist	DAX1 inh-1	DAX1 inh-2
Cc1ccc(NC(=O)c2snc3ccc(Cl)cc23)cc1C	6.0	.	.	.	.
CCN(CC)CCNC(=O)c1cc2c(=O)n(C)c3ccccc3c2n1C	.	.	.	.	4.2
O=S1(=O)C=CCN1Cc1cn(Cc2ccc(C(F)(F)F)cc2)nn1	.	.	.	/	.
Cc1ccc(C(=O)Nc2sc3c(c2C#N)CCCCC3)cc1C	.	.	.	.	.
COCc1cc(N2CCNC[C@H]2C)ccc1N1CCS(=O)(=O)CC1	.	.	.	/	.
Cc1ccc(Nc2ncccc2C(=O)O)cc1C	.	.	.	.	.
C[C@@H]1CN(S(=O)C(C)(C)C)[C@@H](CCO)/C1=C\c1ccccc1 (some centres undefined)	.	.	.	.	.
O=C(Nc1ccccc1OC(F)F)c1ccc(N2CCCC2=O)cc1	.	.	.	.	.
Cc1ccccc1-c1nnc(SCc2ccccc2)o1	.	.	.	.	.
Cc1ccc(C(=O)/C=C/Nc2cccc([N+](=O)[O-])c2)o1	5.8	11	.	.	.
C[C@@H]1CN([C@@H](C)CO)C(=O)c2cc(Br)cnc2O[C@H]1CN(C)Cc1cccnc1	.	.	.	.	.
CC(Cc1ccco1)NC(=O)c1cccc(S(=O)(=O)N(C)C)c1 (centres undefined)	.	12	.	.	.
COc1ccc(CN2C(=O)C(CC(=O)NCc3ccco3)CC(C(=O)N(C(C)C)C(C)C)=C2C)cc1 (centres undefined)	.	.	.	.	.
Cc1cc(-c2ccccc2)nc(N/N=C/c2ccc(O)cc2)n1	.	.	.	.	3.9
CCCCN(C=O)c1c(CC)nc2c(OCC(=O)N3CCOCC3)cccn12	.	.	.	/	.
O=C(Cc1ccc(Cl)cc1)Nc1ccc(SC(F)F)cc1	.	11	.	.	.
O=C(CCN1C(=O)/C(=C/c2ccccc2F)SC1=S)NCCCn1ccnc1	6.5	.	.	.	.
COCCNC(=O)COC(=O)C1=Cc2ccccc2OC1	.	.	.	4.7	.
CCOc1ccc(NC(=O)c2cc(Cl)nc3ccccc23)cc1	.	.	.	4.3	.
O=C(O)[C@H](Cc1ccccc1)N1Cc2ccccc2C1=O	.	.	.	.	.
CC(C(=O)Nc1sc2c(c1C#N)CCCCC2)N1C(=O)c2ccccc2C1=O (centres undefined)	.	.	1.1	.	.
C=C1C[C@@H]2C[C@@H]2CN(S(=O)(=O)c2ccc(C)cc2)[C@@H]1c1ccco1	.	.	.	/	.
Cc1ccc(O)c(NC(=O)c2cc(-c3cccs3)on2)c1	.	10.8	.	.	.
c1ccc(CNc2nc(-c3cccnc3)cs2)cc1	.	11	.	.	.
CCCOc1ccc(-c2nnc(-c3ccncc3)o2)cc1	.	11	.	.	.
SMILES	hcDAF12 agonist	hgDAF-12 ag	ssDAF12 agonist	DAX1 inh-1	DAX1 inh-2
O=C(N/N=C/c1ccccc1)c1ccco1	.	.	.	5.8	.
COc1ccc(S(=O)(=O)NCC(c2ccc3c(c2)OCO3)N2CCN(C)CC2)cc1OC (centres undefined)	.	.	.	.	.
Cc1ccc([N+](=O)[O-])c2c1C(N1CC(C)OC(C)C1)C(C)(C)O2 (centres undefined)	.	.	14.8	.	.
O=c1[nH]c(Nc2ccccc2)cc2cc(Br)ccc12	.	.	.	.	.
COc1ccc(/C=C2\SC(=S)N(N3C(=O)CCC3=O)C2=O)cc1O	.	.	.	4.4	.
Oc1ccc(Cl)cc1-c1cc(-c2ccccc2)n[nH]1	5.7	11	.	.	.
CN(c1cccnc1)c1ccc(NC(=O)Cc2c[nH]c3ccccc23)cc1-c1cccnc1F	.	.	.	/	.
COc1ccc(OC)c(NC(=O)NC2CCCCCCC2)c1	.	.	.	.	.
O=c1c(N=Nc2ccccc2)c[nH]n1-c1ccccc1	.	.	.	.	.
Fc1ccc(-c2nnc(-c3ccc(Cl)cc3)o2)cc1	.	.	.	.	.
CC(C)(C)n1ncc2c(=O)n(CC(=O)NCc3ccccc3Cl)cnc21	6.1	.	.	.	.
Cc1cnc(NC(=O)Cc2ccccc2Cl)s1	.	.	.	.	.
O=C(Nc1ccc(S(=O)(=O)N2CCCC2)cc1)c1cc(=O)c2ccccc2o1	.	.	.	4.3	.
COc1cccc(Nc2nc(C)nc3c2oc2ccccc23)c1	.	.	.	.	.
O=C(Nc1ccc(F)cc1F)C1CCN(c2ncnc3c2sc2cccc(F)c23)CC1	.	.	.	.	.
CCCCC(=O)Nc1cc(C(=O)NCCc2ccccc2)ccc1Cl	.	.	.	.	4.4
O=C1c2ccccc2NC(c2ccc(-c3ccc(C(F)(F)F)cc3)o2)N1O (centres undefined)	.	.	.	.	.
CCCCN(CC)CCNC(=O)c1cc2c(=O)n(C)c3ccccc3c2n1C	.	.	.	.	.
C[C@H](O)[C@@H]1CN2CCc3c([nH]c4c(-c5ccccc5)cccc34)[C@@H]2C[C@@H]1N(C)C(=S)NCCc1ccccc1	.	.	.	/	.
CCCc1[nH][nH]c(=O)c1C(c1cccc(Cl)c1)C(C#N)C#N (centres undefined)	.	.	.	4.5	.
C[C@@H]1CN([C@@H](C)CO)S(=O)(=O)c2ccc(Br)cc2O[C@H]1CN(C)C(=O)c1ccncc1	.	.	.	.	.
COc1ccc(/C=C2/SC(=S)N(Cc3ccccc3)C2=O)cc1O	.	.	.	.	.
CCOC(=O)N/N=C(\C)c1ccc(-n2cnnn2)cc1	.	12.8	.	.	.
CN(C)c1nc(-c2ccccc2)ncc1S(=O)(=O)c1ccccc1	.	.	.	.	4.0
COc1ccc(Cc2nc3ccc(C(=O)N4CCCC4)cc3o2)cc1OC	.	.	.	.	.
CCCCNc1ccc2c(c1)OC[C@@H](Cc1ccccc1)NS2(=O)=O	.	.	.	/	.
CCc1nc2ccc(C(=O)Nc3ccc(OC)c(OC)c3)cn2c1N(C)Cc1ccc(N(C)C)cc1	.	.	.	/	.
COc1cccc(/C=C2\CCC(C3CCCC3)C2=O)c1OC (centres undefined)	.	12.5	.	.	.
